# Compounds with a hit are over-represented: about 2.5% of the library has one in this group of screens.
# AF4-AF9 inh = inhibitors of AF4 peptide binding to AF9, primary screen, biochemical, AlphaScreen, biotin-AF4 peptide, FLAG-AF9, single point | AID 651704, 2012 | Protein AF-9 (Homo sapiens), P42568 | inhibition, % at 10 µM | 0.47% of 350,000 active;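 active = every replicate reaching a set inhibition limit, whatever the replicate mean, cut at about 25% in these data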;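 note: 0% = plate neutral control median and 100% = total signal loss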
# Target sequence (P42568 whole entry, looked up): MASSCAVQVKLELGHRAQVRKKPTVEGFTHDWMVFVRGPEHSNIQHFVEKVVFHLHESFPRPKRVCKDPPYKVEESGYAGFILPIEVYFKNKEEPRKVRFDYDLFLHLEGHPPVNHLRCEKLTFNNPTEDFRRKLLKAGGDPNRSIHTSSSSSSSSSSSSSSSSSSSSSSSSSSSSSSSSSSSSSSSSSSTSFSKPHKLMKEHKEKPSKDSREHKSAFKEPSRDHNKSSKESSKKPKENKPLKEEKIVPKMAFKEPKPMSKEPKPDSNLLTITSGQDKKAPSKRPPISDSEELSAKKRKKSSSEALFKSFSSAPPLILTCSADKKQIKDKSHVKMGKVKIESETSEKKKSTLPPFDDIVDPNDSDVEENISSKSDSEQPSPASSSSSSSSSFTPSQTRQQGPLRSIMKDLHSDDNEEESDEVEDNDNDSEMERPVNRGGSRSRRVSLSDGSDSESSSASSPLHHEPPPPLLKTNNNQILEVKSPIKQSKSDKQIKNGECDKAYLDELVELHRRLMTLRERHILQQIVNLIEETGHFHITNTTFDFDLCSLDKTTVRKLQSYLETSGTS
# RAD52 inh = RAD52 DNA annealing inhibitors, primary screen, biochemical, FRET, single point, set 2 | DNA repair protein RAD52 homolog (Homo sapiens), P43351 | recombinant RAD52 DNA annealing, FRET fluorescence | inhibition, % at 18.7 µM | 0.46% of 360,000 active;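 active = every replicate showing at least 50% inhibition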
# Ecoli rRNA inh = reduced GFP signal of wild-type E. coli, primary screen, bacterial rRNA inhibitor project, GFP/RFP fluorescence, OD600, single point; AID 720706, 2013; GFP signal change (wild-type ribosome), % (no concentration beside the values); E. coli WT GFP vs humanized-ribosome RFP mutants, 24 h; active compounds read low; DMSO median 0, no signal -100; 1.6% of 350,000 active;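 active = significant combined selectivity score with lowered wild-type GFP, culture density cut under 30%, mutant RFP and density less affected; inactive = any of these conditions unmet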
# CASP6 VEID inh = human caspase-6 inhibitors, primary screen, biochemical, VEID-R110 fluorescence, single point, set 2; inhibition, % at 12.5 µM; P55212; purified caspase-6, Z-VEID-R110 cleavage fluorescence; 0.53% of 350,000 active;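 active = mean inhibition across replicates at least about 35%, with every replicate also reaching that limit, limit read from the data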;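 note: 0% = median of neutral control wells and 100% = no fluorescence left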
# NSD2 inh = NSD2 histone methyltransferase inhibitors, primary screen, biochemical, AlphaScreen, single concentration, set 2; Histone-lysine N-methyltransferase NSD2 (Homo sapiens), O96028; 0.54% of 310,000 active; inhibition, % at 12.5 µM; NSD2 peptide methylation, 120 min; in the data active = inhibition above about 50%
# Starred values were filed as active, the others as inactive; nt = no result shown; ! = a repeat was not active.
SMILES,AF4-AF9 inh,RAD52 inh,Ecoli rRNA inh,CASP6 VEID inh,NSD2 inh
Cn1c(SCc2nc(-c3ccc(Br)cc3)no2)nnc1-c1ccco1,nt,nt,nt,nt,3
C[C@H]1CN([C@@H](C)CO)C(=O)c2cc(Br)cnc2O[C@H]1CN(C)C(=O)c1ccccc1F,-2,6,2,-6,nt
COc1ccc(CCNC(=O)c2ccc(CSc3ccccc3)o2)cc1,-4,-1,-37*,nt,nt
CCNC(=S)N1C2CCC1CC(NC(=O)Nc1ccc(C(=O)OCC)cc1)C2 (centres undefined),0,-27,-21*,5,11
O=C(/C=C/c1ccco1)c1ccccc1O,0,-27,10,13,-2
Cc1ccc(C)c(N(CC(=O)NC2CCCC2)C(=O)c2oc(C(C)(C)C)cc2C)c1,10,-10,-16*,0,nt
O=C(C[C@H]1C[C@H](C(=O)N2CCCCC2)[C@@]2(CCc3ccccc3)c3[nH]c4cc(-c5ccco5)ccc4c3CCN2C1=O)NCCN1CCOCC1,26*,-11,-6,-15,nt
FC(F)(F)c1ccccc1NC(=S)Nc1cccc2cnccc12,0,-25,19,37*,96*
COc1ccc(N=Nc2cc(C)c(O)c(CN3CCCCC3)c2)cc1,54*,-5,-27*,2,25
COc1cc(C2c3sc(=O)[nH]c3SC3C4CCC(C4)C23)ccc1O (centres undefined),7,-19,-32*,6,6
O/N=C1\CCC\C1=C/c1ccco1,nt,nt,nt,nt,4
CC(=O)N(C)C[C@H]1Oc2c(N)cccc2C(=O)N(C)C[C@H]1C,nt,nt,2,nt,nt
COc1ccc(NC(=O)N[C@H]2CC[C@@H](CCNS(=O)(=O)c3ccccc3F)O[C@@H]2CO)cc1,2,-7,-5,3,nt
Cc1noc(C)c1NC(=O)N(C)C[C@H]1Oc2ccc(NS(=O)(=O)c3cccs3)cc2CC(=O)N([C@H](C)CO)C[C@@H]1C,nt,nt,1,nt,nt
COc1cccc(CN(C)Cc2nc3cc(C(F)(F)F)ccc3c(=O)[nH]2)c1,36*,-14,-7,2,0
CN1CCN(C(=O)C[C@@H]2C[C@H]3c4cc(NC(=O)Nc5ccccc5F)ccc4O[C@H]3[C@H](CO)O2)CC1,nt,nt,0,nt,nt
Cc1[nH]n(-c2ccccc2)c(=O)c1Sc1ccc(Cl)cc1,nt,nt,nt,nt,4
O=C(CNCc1cccc2ccccc12)Nc1ccccc1[N+](=O)[O-],5,-19,-31*,-2,2
CC(=O)c1ccc(NC(=O)c2ccc(CSc3ccccc3)o2)cc1,-3,-8,-31*,3,-1
CCN1CCN(S(=O)(=O)c2ccc(Cl)c(C(=O)N(C)C3CCCCC3)c2)CC1,26*,-134,8,-227,1
CCN(c1ccccc1)S(=O)(=O)c1ccc(Cl)c(NC(=O)CSc2n[nH]c(N)n2)c1,-5,-8,-19*,0,5
O=C(C[C@@H]1C[C@H]2c3cc(NC(=O)Nc4ccccc4)ccc3O[C@H]2[C@@H](CO)O1)NCCN1CCCCC1,7,21,7,3,nt
C[C@H]1CN([C@@H](C)CO)S(=O)(=O)c2ccc(C3=CCCCC3)cc2O[C@@H]1CN(C)S(=O)(=O)c1cn(C)cn1,nt,nt,-3,nt,nt
FC(F)(F)c1ccc2c(c1)nc1n2CCCC1,nt,nt,nt,nt,-2
COc1ccc(C2=Nn3c(nnc3-c3ccccc3OC)SC2)cc1OCC1CC1,3,-20,-27*,-1,nt
SMILES,AF4-AF9 inh,RAD52 inh,Ecoli rRNA inh,CASP6 VEID inh,NSD2 inh
C/C=C/c1ccc(C2[C@H]3CNC[C@@H]2N3Cc2cc(-c3ccccc3)on2)cc1 (some centres undefined),9,52*!,-60,3,nt
Cc1nnc(NC(=O)c2cc(-c3ccco3)nc3ccccc23)s1,6,-10,-7,53*,6
C[C@@H]1CN([C@H](C)CO)C(=O)c2cc(C#CCc3ccccc3)cnc2O[C@@H]1CN(C)Cc1ccc(C(=O)O)cc1,0,-9,1,-1,nt
COc1ccc(C2C(C(=O)c3cccs3)=C(O)C(=O)N2c2cccc(C)n2)cc1 (centres undefined),-6,-12,-18*,4,0
Cc1ccccc1S(=O)(=O)N1CCCCN2[C@H](CO)[C@H](c3ccc(-c4ccccc4)cc3)[C@@H]2C1,-5,28,nt,0,nt
O=C(CNc1cccc(S(=O)(=O)N2CCCC2)c1)Nc1cccc(Br)c1,-1,-41,-14,44*,1
Cc1nc([N+](=O)[O-])c(C(=O)OCc2cccc(Br)c2)n1C,4,-4,-18*,-2,nt
C[C@@H]1CN([C@@H](C)CO)C(=O)c2cc(NC(=O)CCC(F)(F)F)ccc2O[C@@H](C)CCCCO[C@@H]1CN(C)Cc1ccc(C(F)(F)F)cc1,3,-38,2,0,nt
Cc1ccc2occ(C(c3nnnn3Cc3ccccc3)N3CCOCC3)c(=O)c2c1 (centres undefined),nt,nt,nt,nt,67*
CC(=O)Nc1ccc2c(c1)CC(=O)N(C)C[C@@H](C)[C@H](CN(C)C(C)=O)O2,nt,nt,1,nt,nt
O=S(=O)(N[C@@H]1CC[C@@H](CCn2cc(-c3cccc(F)c3)nn2)O[C@@H]1CO)c1ccccc1,-1,-2,-2,0,nt
CCn1c(-c2sc(-c3ccccc3)nc2C)n[nH]c1=S,-3,-18,-30*,2,-4
Cc1cc(C(=O)NCC(c2ccco2)N(C)C)ccc1[N+](=O)[O-] (centres undefined),46*,-15,2,-3,2
Cc1noc(C)c1NC(=O)N(C)C[C@@H]1OCCCC[C@@H](C)Oc2ccc(NC(=O)Nc3ccc4c(c3)OCO4)cc2C(=O)N([C@H](C)CO)C[C@@H]1C,-2,7,1,1,nt
Cc1ccc2cc(CN(CCc3ccccc3)C(=S)NCCCN(C)C)c(=O)[nH]c2c1,14,19,-26,-5,13
Cc1[nH]c2ccccc2c1/C=N/Nc1ccccc1[N+](=O)[O-],50*,-1,-20*,11,3
CC(=O)c1ccc(-c2c(C)cc3oc(=O)cc(-c4ccccc4)c3c2C)cc1,4,-3,-22*,1,nt
COc1ccc2c3c([nH]c2c1)[C@H](CO)NCC31CCN(C(=O)C2CCCC2)CC1,0,-77,-2,-2,nt
CCSCC1COC(c2cccn2Cc2ccc(C)cc2)=N1 (centres undefined),nt,nt,nt,nt,5
O=C1/C(=C/c2ccc(Cl)cc2)SC(=S)N1CCC(=O)N1CCCCC1CCO (centres undefined),6,-41,7,4,3
CCN(CC)S(=O)(=O)c1cccc(-c2n[nH]c(=S)n2/N=C/c2ccc(OC)cc2)c1,nt,nt,nt,nt,2
C[C@H]1CN([C@@H](C)CO)C(=O)c2cccc(NC(=O)Nc3cccc4ccccc34)c2O[C@@H]1CN(C)S(C)(=O)=O,6,10,1,-2,nt
Cc1ccc(C(=O)Nc2nc(C)c(C(=O)Nc3ccc4c(c3)CCC4)s2)cc1,-2,-33,-30*,-2,0
N#C/C(=C\c1ccc(OCc2ccc(Cl)cc2)cc1)C(=O)Nc1cccc(C(=O)O)c1,2,0,-27*,8,nt
